Data from PubChem BioAssay AID995 (National Center for Advancing Translational Sciences (NCATS), 2007).
Hit rate of the full screen: of about 72,000 compounds, about 710 (0.99%) were called active. Not shown: some 7% with an inconclusive outcome. Calls come from the whole dose curve; as a rule, active = well fitted inhibition curve with a large enough effect; inconclusive = small, poorly fitted or top-dose-only effect; inactive = no such curve, though single readings can be large or run the other way. What follows is part of a selection rich in actives, with near analogues and random picks from the rest.

Assay: qHTS Assay for Inhibitors of the ERK Signaling Pathway using a Homogeneous Screening Assay; note: nearly all actives have a fitted effect of over 55% in size
Settings: HEK293-V1b, vasopressin-stimulated pERK AlphaScreen; series mostly up to 57.5 µM
How it was run: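 qHTS, compounds titrated on V1b-expressing HEK293 cells. Preincubation 30 min at 37C, vasopressin 25 nM for 5 min, lysis 10 min, bead incubation 5 hr at room temperature.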
% is set by controls: 0 for no effect and ±100 for the full control effect; potency is the fitted concentration of half-maximal effect.

Potency, active:
O=C(c1ccco1)N1CCN(C(=O)C2CC(c3ccc(Cl)c(Cl)c3)=NO2)CC1 (stereo unspecified) 20 µM
COC(=O)C1=C(C)NC2=C(C(=O)c3ccccc32)C1c1ccc(-c2ccc(C(=O)O)cc2)o1 (stereo unspecified) 25.1 µM
COc1ccc(OC)c(NC(=O)CSc2nc3cccnc3n2C)c1 20 µM
C=CCn1c(SCC(=O)Nc2nc3ccccc3s2)nnc1-c1ccccc1O 15.8 µM
O=C(NCCN1CCOCC1)c1ccc2c(c1)ncn2C1CCCC1 25.1 µM
COc1ccccc1-c1nnc(SCC(=O)Nc2ccccc2)o1 25.1 µM
N#CC1=C(N)Oc2cc(O)ccc2C1C1CCCCC1 (stereo unspecified) 25.1 µM
Fc1ccc2[nH]c3c(N4CCSCC4)ncnc3c2c1 12.6 µM
O=C(CN1CCN(C2CCCCC2)CC1)Nc1ccccc1N1CCCCC1 25.1 µM
Cn1nnnc1SCC(=O)N1CCN(Cc2ccccc2)CC1 31.6 µM
CCCOC(=O)c1[nH]c2c(c1C)C(=O)CC(c1cc(OC)c(OC)c(OC)c1)C2 (stereo unspecified) 25.1 µM

Potency, inactive:
C=C1C(=O)C23C(O)C1CCC2[C@]12COC3(O)C(O)C1C(C)(C)CC[C@H]2O (stereo partly specified)
Fc1ccc(Br)cc1/C=N/n1cnnc1
CCCCCCCCCCCC(=O)O[C@H](CC(=O)O)C[N+](C)(C)C
Cc1nc2ccccc2c(=O)n1CCCn1ccnc1
CC1OC(OCC2OC(Oc3c(-c4ccc(O)c(O)c4)oc4cc(O)cc(O)c4c3=O)C(O)C(O)C2O)[C@@H](O)C(O)C1O (stereo partly specified)
COC(=O)[C@@]1(Cc2ccc(OC)cc2)[C@H]2c3cc(C(=O)N4CCCC4)n(Cc4ccc(OC(F)(F)F)cc4)c3C[C@H]2CN1C(=O)c1ccccc1
COc1ccc(C[C@H](N)C(=O)N[C@@H]2[C@H](O)[C@H](n3cnc4c(N(C)C)ncnc43)O[C@@H]2CO)cc1
O=C(Oc1cc(OC(=O)c2ccccc2)c2c(c1)OC(c1ccc(OC(=O)c3ccccc3)c(OC(=O)c3ccccc3)c1)[C@@H](OC(=O)c1ccccc1)C2)c1ccccc1 (stereo partly specified)
O=C(NCc1cccs1)c1ccc2c(c1)ncn2C1CCCC1
Cc1ccc(OCC(=O)Nc2ccc(-c3nnc(-c4ccco4)o3)cc2)cc1
CC1(C)C=CC(=O)[C@]2(C)C1CC(=O)[C@]1(C)C2CC[C@@]2(C)C(c3ccoc3)OC(=O)C3OC321 (stereo partly specified)
CCCCNc1nc(C)nc2c1nc(-c1ccccc1)n2CCCCN(CC)CC
Oc1ccc2c(c1)OCC1c3cc4c(cc3OC21)OCO4 (stereo unspecified)
Nc1nc2c(nc(Cl)n2C2OC(CO)C(O)C2O)c(=O)[nH]1 (stereo unspecified)
COCCn1c(=O)c(-c2cc(F)cc(F)c2)nc2cncnc21
Cn1c(=O)c(-c2ccccc2)nc2cnc(N3CCNCC3)nc21
COC(=O)[C@H]1[C@H]2C[C@H]3c4[nH]c5ccccc5c4CCN3C[C@@H]2CC[C@@H]1O
O=C(OCC(COC(=O)c1ccccc1)(COC(=O)c1ccccc1)COC(=O)c1ccccc1)c1ccccc1
CCCCCn1c(SCCC(C)C)nc2c1c(=O)[nH]c(=O)n2C
C=CC(=C)CCC=C(C)C
COC(=O)[C@@H]1C[C@@]2(O)[C@H](O)[C@H](O)[C@H](O)C[C@H]2N1Cc1ccc(C(C)(C)C)cc1
COC(=O)[C@@H]1C[C@@]2(O)[C@H](O)[C@H](O)[C@H](O)C[C@H]2N1Cc1ccc(C)s1
Cc1ccccc1NC(=O)CNc1ccccc1N1CCCCC1
FC(F)(F)c1ccccc1-c1cc(NCc2ccccc2)ncn1
Cn1cccc1C(=O)N1CCC2(CC1)CN(c1cccc(-c3ccccc3)c1)C2
COc1ccc(C2CC(=O)c3c(O)cc(OC4OC(COC5OC(C)C(O)C(O)C5O)C(O)C(O)C4O)cc3O2)cc1O (stereo unspecified)
CCC(CCC(C)C1CCC2C3CC=C4CC(O)CC[C@@]4(C)C3CC[C@@]12C)C(C)C (stereo partly specified)
CC1=C(/C=C/C(C)=C/C=C/C(C)=C/C=C/C=C(C)/C=C/C=C(C)/C=C/C2=C(C)CCCC2(C)C)C(C)(C)CCC1
C=CCn1c(CSc2nc3ccccc3s2)nnc1SCC(=O)NCc1ccco1
COC(=O)[C@@H]1C[C@@]2(O)[C@@H](O)[C@@H](O)[C@@H](O)C[C@H]2N1Cc1ccc(C)s1
CC(C)=CC1C(C(=O)O)C1(C)C (stereo unspecified)
CCC(C)C(N)C1=NC(C(=O)NC(CC(C)C)C(=O)NC(CCC(=O)O)C(=O)NC(C(=O)NCCCCC2NC(=O)C(CC(N)=O)NC(=O)C(CC(=O)O)NC(=O)C(Cc3cnc[nH]3)NC(=O)C(Cc3ccccc3)NC(=O)C(C(C)CC)NC(=O)C(CCCN)NC2=O)C(C)CC)CS1 (stereo unspecified)
Cc1ccnc(SCCn2c(Br)nc3c2c(=O)[nH]c(=O)n3C)n1
CN(C(=O)CN(CCO)CC(=O)N(C)C(C)(C)Cc1ccccc1)C(C)(C)Cc1ccccc1
Clc1ccc(C2[C@H]3CN(CC4CCCCC4)[C@H](c4ccccc4)C34CC2(c2cccnc2)C4)cn1 (stereo partly specified)
O=C(O)COc1nsnc1N1CCOCC1
COc1ccccc1OCCNCC(O)COc1cccc2[nH]c3ccccc3c12 (stereo unspecified)
CC1=C(C(=O)OCc2ccccc2)C(c2ccc(C(F)(F)F)cc2)NC(=O)N1CCCCCC(=O)O (stereo unspecified)
COc1c(C(C)C)oc2cc3oc(=O)ccc3cc12
NS(=O)(=O)c1cc(Cl)c(Cl)c(S(N)(=O)=O)c1
O=C1OC(C(O)CO)C(O)=C1O (stereo unspecified)
C=C1C([C@@]2(C)C(OC(C)=O)CC(=O)O[C@@](C)(COC(C)=O)C2CC(=O)OC)C(OC=O)C(OC(=O)C(O)C(C)CC)[C@]2(C)C(c3ccoc3)CC(=O)C12O (stereo partly specified)
CCn1c(SCC(=O)Nc2nc3ccc(OC)cc3s2)nnc1-c1ccoc1C
Cc1c(S(=O)(=O)O)oc2c1C(=O)C(=O)c1c-2ccc2c1CCCC2(C)C
O=C(c1cnccn1)N1CCC2(CCCN(Cc3ccccc3)C2)CC1
CC1(C)OC2CO[C@]3(COS(N)(=O)=O)OC(C)(C)OC3C2O1 (stereo partly specified)
COc1cccc(Cn2c(=O)cnc3cncnc32)c1
COCCn1c(=O)c(CCc2ccccc2)nc2cnc(N3CCNCC3)nc21
O=C(NCCN1CCOCC1)c1c(F)c(F)c(F)c(F)c1F
Cc1ccc(/C(=C/CN2CCCC2)c2ccccn2)cc1
COC(=O)CC1C(C)(C)C(OC(C)=O)C2CC3=C4CC(=O)OC(c5ccoc5)[C@]4(C)CCC3[C@@]1(C)C2=O (stereo partly specified)
Cc1ccc(NC(=O)c2cccc(N(C)C)c2)cc1NC(=O)c1ccc(O)cc1
CCC1=C(OC(=O)N(CC)CC)N2C(=O)OC(=NCCc3c[nH]c4ccccc34)[C@]2(C)[C@H]2C1=CC[C@H]1C(=O)N(CC)C(=O)[C@H]12
Cc1nc2cnc(N3CCNCC3)nc2n(CCc2ccccc2)c1=O
CC(=O)OC1CCC2(O)CC1(C)CCC1C2CC1(C)C (stereo unspecified)
COC(=O)[C@H]1C[C@@H]1[C@H](NC(=O)Oc1ccc(F)cc1)c1ccccc1
CC1(C)SC2c3ccccc3C(=O)N2[C@@H]1C(=O)NCc1ccco1 (stereo partly specified)
COc1ccc(-c2nc(SCC(=O)N3CCOCC3)n[nH]2)cc1
CCCN(C/C=C\I)[C@@H]1CCc2cccc(O)c2C1
C=C[C@](C)(O)CCC1C(=C)CCC2[C@@](C)(CO)CCC[C@@]12C (stereo partly specified)
COC1C[C@@H](O[C@@H]2C(C)C(=O)OC(C)C(C)C(O)C(C)C(=O)[C@@]3(CO3)CC(C)C(OC3OC(C)CC(N(C)C)C3O)C2C)OC(C)[C@@H]1O (stereo partly specified)
CC(C)[C@H]1CC[C@@H](C)C[C@H]1O
COc1cc(OC)c2c(c1Cl)OC1(C2=O)C(O)=CC(=O)CC1C (stereo unspecified)
O=C(c1cc(C(F)(F)F)cc(C(F)(F)F)c1)N1CCC[C@@]2(CCN(c3ccccn3)C2)C1
CC(C)C1=CC2=CC[C@@H]3[C@](C)(CO)CCC[C@]3(C)C2CC1 (stereo partly specified)
COc1ccc(CCC(=O)c2c(O)cc(OC3OC(CO)C(O)C(O)C3O[C@@H]3OC(C)C(O)C(O)C3O)cc2O)cc1O (stereo partly specified)
O=C(c1csnn1)N1CCC2(CCN(Cc3nccs3)CC2)CC1
Cc1cnc(CNc2cc(-c3c(C)noc3C)ncn2)cn1
COCc1[nH]nc2c1C(C1C=CCCC1)C(C#N)=C(N)O2 (stereo unspecified)
Cc1cccc(CNc2cc(-c3ccccc3Cl)ncn2)c1
C=CC(=O)OCCOCCOCCOCCOC(=O)C=C
O=C(O)C(O)[C@@](O)(Cc1ccc(O)cc1)C(=O)O (stereo partly specified)
CC(=O)OCC(=O)[C@@]1(O)CCC2C3CCC4=CC(=O)CC[C@]4(C)C3C(=O)C[C@]21C (stereo partly specified)
O=C1NS(=O)(=O)c2ccccc21
FC(F)(F)c1ccc(CN2C[C@@H]3C(c4ccccc4)C4(c5ccccc5)CC3(C4)[C@H]2c2ccccc2)cc1 (stereo partly specified)
CC1C(O)CC2C(C(=O)O)=CO[C@@H](O[C@H]3OC(CO)C(O)C(O)C3O)C21 (stereo partly specified)

activity, negative = inhibition, inactive:
Oc1ccccc1CNCc1ccccc1O 19.3% [at 11.5 µM]
CC(=O)O[C@]1(C(C)=O)CC[C@@H]2[C@@H]3C=C(C)C4=CC(=O)CC[C@@]4(C)[C@H]3CC[C@]21C 35.5% [at 25.7 µM]
Nc1nc(N)c2[nH]c(CNc3ccc(C(=O)O)cc3)nc2n1 -2.04% [at 11.5 µM]
NCCNCC1CCNCC1 -16% [at 11.5 µM]
CC1(C)OC(C(O)(c2ccccc2)c2ccccc2)C(C(O)(c2ccccc2)c2ccccc2)O1 (stereo unspecified) 31.6% [at 11.5 µM]
O=C(Nc1c[nH]c(=O)[nH]c1=O)Oc1ccccc1 -1.65% [at 11.5 µM]
COC(=O)NC(c1ccccc1)[C@]1(C(C)=O)CCCC1=O (stereo partly specified) -3.18% [at 11.5 µM]
O=C(O)c1ccc(C(=O)c2ccccc2C(=O)O)cc1C(=O)O 14.2% [at 11.5 µM]
Oc1c(CN2CCOCC2)ccc(CN2CCOCC2)c1O -4.14% [at 11.5 µM]
